# Reference: PubChem BioAssay
# Activity calls are given as the source filed them.
# Tests used:
# [1] = optical density shifts of acrAB sulA E. coli – strain DRC41, OD650, 48 h, E. coli filamentation inducer project, primary screen (AID 1152); settings: higher = more signal, called active from +8 up or from −8 down;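 note: E. coli MC1000 strain DRC41 lacking acrAB efflux pump and sulA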
# [2] = probe aLefty1 binding on compound microarray – biochemical, small-molecule microarray, 635/667 nm fluorescence, primary screen (AID 1153); settings: higher = more signal;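 note: score merges spot fluorescence with signal-to-noise ratio from the scanned slide images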
# [3] = plasmodial surface anion channel blockers, osmotic lysis – cell-based, P. falciparum Indochina, OD700, 1 h, primary screen (AID 1154); settings: P. falciparum Indochina infected RBC osmotic lysis, higher = more signal, called active from +8 up or from −8 down
# [4] = plasmodial surface anion channel blockers, osmotic lysis – cell-based, P. falciparum Indochina, OD700, 2 h, primary screen (AID 1155);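 note: lysis reports solute entry through the parasite surface anion channel PSAC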; settings: P. falciparum Indochina infected erythrocytes, higher = more signal, called active from +8 up or from −8 down
# [5] = changes in parasitized red cell lysis, either direction – P. falciparum Indochina, OD700, 3 h, PSAC antagonist project, primary screen (AID 1156); settings: P. falciparum-infected erythrocytes, osmotic lysis, higher = more signal, called active from +8 up or from −8 down
# [6] = plasmodial surface anion channel blockers, osmotic lysis – cell-based, P. falciparum Indochina, OD700, 18 h, primary screen (AID 1157); settings: P. falciparum Indochina infected erythrocytes, osmotic lysis OD700, 18 h; higher = more signal, called active from +8 up or from −8 down
# [7] = S6 kinase pathway phospho-S6 level changes – cell-based, A549, cytoblot, luminescence, serum-stimulated, primary screen (AID 1158); settings: 5 h, higher = more signal;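 note: serum-stimulated A549 lung adenocarcinoma cells; signal is phosphorylated S6 detected by cytoblot immunostaining with HRP secondary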
# [8] = target: NADPH oxidase 2 (Homo sapiens) (UniProt P04839); experiment: compounds shifting NOX2 Amplex Red fluorescence – cell-based, HEK293-NOX2, PMA-stimulated, NOX inhibitor project, primary screen (AID 1159); settings: 45 min, higher = more signal, called active from +8 up or from −8 down; note: test concentration not given here
# Chain of NADPH oxidase 2 (Homo sapiens) (P04839 whole entry, looked up): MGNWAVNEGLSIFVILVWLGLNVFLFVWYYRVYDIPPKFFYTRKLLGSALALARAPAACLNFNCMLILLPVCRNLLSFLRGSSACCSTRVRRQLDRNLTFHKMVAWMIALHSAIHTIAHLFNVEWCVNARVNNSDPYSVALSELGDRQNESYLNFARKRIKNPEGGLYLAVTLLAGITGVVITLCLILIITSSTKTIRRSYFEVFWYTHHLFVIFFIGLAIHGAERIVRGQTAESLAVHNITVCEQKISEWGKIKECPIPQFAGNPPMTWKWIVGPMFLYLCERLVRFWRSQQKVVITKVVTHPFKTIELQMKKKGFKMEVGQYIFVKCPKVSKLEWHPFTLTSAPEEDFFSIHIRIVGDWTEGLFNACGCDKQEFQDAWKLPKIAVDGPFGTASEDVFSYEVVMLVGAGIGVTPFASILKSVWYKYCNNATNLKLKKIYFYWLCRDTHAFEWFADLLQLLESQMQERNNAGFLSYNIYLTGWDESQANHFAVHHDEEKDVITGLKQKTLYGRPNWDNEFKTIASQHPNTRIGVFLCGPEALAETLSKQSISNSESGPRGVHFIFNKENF
# [9] = target: NADPH oxidase 4 (Homo sapiens) (UniProt Q9NPH5); experiment: compounds shifting NOX4 Amplex Red fluorescence – cell-based, HEK293-NOX4, tetracycline-induced, NOX inhibitor project, primary screen (AID 1160); settings: HEK293-NOX4, Amplex Red H2O2 fluorescence, 45 min; higher = more signal, called active from +8 up or from −8 down
# Chain of NADPH oxidase 4 (Homo sapiens) (Q9NPH5 whole entry, looked up): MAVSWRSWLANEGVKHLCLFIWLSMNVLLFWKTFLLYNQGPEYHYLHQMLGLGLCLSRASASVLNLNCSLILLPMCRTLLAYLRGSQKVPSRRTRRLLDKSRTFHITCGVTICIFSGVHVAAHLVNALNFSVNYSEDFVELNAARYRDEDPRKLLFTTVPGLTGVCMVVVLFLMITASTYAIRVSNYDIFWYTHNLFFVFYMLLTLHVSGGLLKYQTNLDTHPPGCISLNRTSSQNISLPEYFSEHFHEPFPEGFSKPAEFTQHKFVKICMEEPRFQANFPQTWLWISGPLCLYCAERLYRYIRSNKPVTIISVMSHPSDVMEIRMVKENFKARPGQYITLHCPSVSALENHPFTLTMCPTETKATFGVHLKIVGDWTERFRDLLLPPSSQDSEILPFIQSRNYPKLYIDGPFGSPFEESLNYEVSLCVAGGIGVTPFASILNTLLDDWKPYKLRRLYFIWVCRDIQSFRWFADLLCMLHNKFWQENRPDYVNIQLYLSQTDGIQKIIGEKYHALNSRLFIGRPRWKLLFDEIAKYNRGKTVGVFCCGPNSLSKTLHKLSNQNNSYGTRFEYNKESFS
# [10] = target: NADPH oxidase 5 (Homo sapiens) (UniProt Q96PH1); experiment: compounds shifting NOX5 Amplex Red fluorescence – cell-based, HEK293-NOX5, NOX inhibitor project, primary screen (AID 1161); settings: HEK293-NOX5, ionomycin, 45 min, higher = more signal
# Chain of NADPH oxidase 5 (Homo sapiens) (Q96PH1 whole entry, looked up): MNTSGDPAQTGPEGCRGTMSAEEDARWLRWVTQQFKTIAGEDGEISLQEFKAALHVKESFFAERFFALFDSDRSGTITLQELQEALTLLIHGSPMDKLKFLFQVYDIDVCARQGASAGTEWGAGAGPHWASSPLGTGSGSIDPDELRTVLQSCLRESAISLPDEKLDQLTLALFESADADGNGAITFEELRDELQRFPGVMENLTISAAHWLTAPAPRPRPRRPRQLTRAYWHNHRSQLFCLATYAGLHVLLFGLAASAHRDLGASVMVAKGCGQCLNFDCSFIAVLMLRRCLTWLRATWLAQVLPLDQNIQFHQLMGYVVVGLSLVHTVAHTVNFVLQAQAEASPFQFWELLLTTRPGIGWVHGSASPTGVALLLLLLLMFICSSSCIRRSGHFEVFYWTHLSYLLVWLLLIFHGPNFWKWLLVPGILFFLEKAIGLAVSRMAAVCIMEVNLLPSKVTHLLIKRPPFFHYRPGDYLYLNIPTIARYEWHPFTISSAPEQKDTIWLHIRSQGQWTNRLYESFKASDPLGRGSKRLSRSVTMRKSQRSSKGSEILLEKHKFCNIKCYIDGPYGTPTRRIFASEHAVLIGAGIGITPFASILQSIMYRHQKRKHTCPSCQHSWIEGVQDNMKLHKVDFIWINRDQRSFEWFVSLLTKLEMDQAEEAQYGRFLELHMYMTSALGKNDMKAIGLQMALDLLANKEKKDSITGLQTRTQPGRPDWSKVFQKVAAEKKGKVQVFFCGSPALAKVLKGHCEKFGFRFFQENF
# [11] = compound effects on lung adenocarcinoma cell viability – A549, calcein-AM fluorescence, 48 h, basal, profiling panel (AID 1162); settings: higher = more signal; note: test concentration not given here
# [12] = compound effects on differentiated 3T3-L1 adipocyte viability – cell-based, 3T3-L1 adipocytes, calcein-AM fluorescence, 48 h, basal, profiling panel (AID 1163); settings: 3T3-L1 adipocytes viability, higher = more signal; note: test concentration not given here
# [13] = compound effects on hepatocellular carcinoma cell viability – HepG2, calcein-AM fluorescence, 48 h, basal, profiling panel (AID 1164); settings: higher = more signal; note: test concentration not given here
# [14] = compound effects on multiple myeloma cell viability – MM1S, calcein-AM fluorescence, 48 h, basal, profiling panel (AID 1165); settings: higher = more signal;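 note: viability of MM1S multiple myeloma cells under basal unstimulated conditions; test concentration not given here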
# [15] = calcein-AM signal in unstimulated myeloma cells – cell-based, calcein-AM fluorescence, 48 h, PK04 Diversity Set, profiling panel (AID 1166); settings: RPMI8226 myeloma viability, higher = more signal;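 note: cells grown under basal conditions without added stimulus; test concentration not given here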
# [16] = JC-1 mitochondrial signal, unstimulated HepG2 cells – cell-based, JC-1 fluorescence, 24 h, 100 nL compound, profiling panel (AID 1167); settings: HepG2 mitochondrial potential, higher = more signal; note: test concentration not given here
# [17] = JC-1 mitochondrial signal, unstimulated adipocytes – cell-based, JC-1 fluorescence, 3T3-L1 adipocytes, 24 h, 100 nL compound, profiling panel (AID 1168); settings: JC-1 mitochondrial fluorescence, higher = more signal, called active from +8 up or from −8 down; note: test concentration not given here
# [18] = JC-1 mitochondrial signal, unstimulated myeloma cells – cell-based, JC-1 fluorescence, RPMI8226, 24 h, 100 nL compound, profiling panel (AID 1169); settings: JC-1 mitochondrial potential fluorescence, higher = more signal; note: test concentration not given here
# [19] = JC-1 mitochondrial signal, unstimulated MM1S myeloma – cell-based, JC-1 fluorescence, 24 h, 100 nL compound, profiling panel (AID 1170); settings: MM1S mitochondrial potential, higher = more signal; note: test concentration not given here
# [20] = resazurin metabolic signal in A549 cells – cell-based, resazurin fluorescence, 24 h, PK04 Diversity Set, profiling panel (AID 1171); settings: A549 viability, higher = more signal, called active from +8 up or from −8 down; note: test concentration not given here
SMILES,z-score [1],composite z-score [2],z-score [3],z-score [4],z-score [5],z-score [6],z-score [7],z-score [8],z-score [9],z-score [10],z-score [11],z-score [12],z-score [13],z-score [14],z-score [15],z-score [16],z-score [17],z-score [18],z-score [19],z-score [20]
CN(C)CCCCNC(=O)[C@@H]1C[C@@H]2C(=O)N[C@@H](CCCCN)C(=O)N2[C@@H]1c1cccc(OCCO)c1,-0.389 (inactive),0.837,2.51 (inactive),0.337 (inactive),-1.21 (inactive),-0.0182 (inactive),-0.446,1.36 (inactive),1.05 (inactive),1.43,-0.144,-0.736,-1.03,-0.058,0.376,-1.01,-0.0937 (inactive),-0.737,-0.0289,-0.391 (inactive)
O=C1O[C@@H](c2ccccc2)[C@@H](c2ccccc2)N2[C@@H](c3ccc(O)cc3)[C@]3(C(=O)Nc4ccccc43)[C@@H](C(=O)NC[C@H](O)c3ccccc3)[C@H]12,2.14 (inactive),-0.151,1.36 (inactive),-1.01 (inactive),-1.22 (inactive),-1.89 (inactive),1.09,0.0877 (inactive),-0.423 (inactive),1.42,0.0061,0.874,-0.121,-0.0487,-1.08,-1.5,-0.377 (inactive),-0.774,0.32,0.314 (inactive)
O=C1O[C@@H](c2ccccc2)[C@@H](c2ccccc2)N2[C@@H](c3ccc(O)cc3)[C@]3(C(=O)Nc4ccccc43)[C@@H](C(=O)N3CCCCCCC3)[C@H]12,-0.779 (inactive),2.88,0.571 (inactive),-0.0476 (inactive),-1.25 (inactive),0.516 (inactive),-0.274,0.915 (inactive),0.522 (inactive),1.57,-0.871,0.616,0.404,-0.391,-2.29,-1.79,0.145 (inactive),-0.659,0.0147,-1.09 (inactive)
COc1ccc([Si](C)(C)[C@H]2[C@H](CC(=O)N3CCC[C@H]3CO)O[C@@]3(C(=O)N(Cc4cccc(N5CCC5=O)c4)c4ccccc43)[C@@H]2C)cc1,0.689 (inactive),0.233,6.65 (inactive),1.06 (inactive),1.47 (inactive),0.696 (inactive),0.249,1.91 (inactive),0.777 (inactive),4.69,-0.246,1.57,-0.108,-2.2,-4.11,3.25,-0.457 (inactive),-1.14,0.619,-1.2 (inactive)
C=CCNC(=O)[C@H]1[C@@H]2C(=O)O[C@@H](c3ccccc3)[C@@H](c3ccccc3)N2[C@@H](c2ccc(OCCO)cc2)[C@]12C(=O)N(C(=O)OCCOC)c1ccc(C#CC3(O)CCCCCC3)cc12,0.838 (inactive),0.658,1.92 (inactive),0.742 (inactive),0.0102 (inactive),0.509 (inactive),0.0127,1.56 (inactive),0.972 (inactive),1.02,1.13,1.61,0.388,-0.963,-2.4,-0.898,1.71 (inactive),-0.774,-0.988,0.454 (inactive)
C=C(COC)/C(=C/C[C@H](OC(C)=O)c1ccccc1OCCO)c1cnc2ccccc2c1,-0.0836 (inactive),-0.0779,16.9 (active),2.74 (inactive),0.661 (inactive),0.799 (inactive),-0.177,-1.79 (inactive),-0.0686 (inactive),-0.854,0.406,-0.309,-0.738,-2.08,-1.32,1.4,-1.34 (inactive),-0.439,-0.62,-0.0424 (inactive)
C=CCNC(=O)[C@H]1[C@@H]2C(=O)O[C@@H](c3ccccc3)[C@@H](c3ccccc3)N2[C@@H](c2ccc(O)cc2)[C@]12C(=O)Nc1ccc(C#Cc3ccc(OC)cc3)cc12,-0.837 (inactive),-0.0084,2.41 (inactive),1.05 (inactive),-0.99 (inactive),0.859 (inactive),-0.294,0.143 (inactive),-2.18 (inactive),-0.436,-1.06,0.205,-1.78,-2.37,-4.35,-0.385,-0.0338 (inactive),-1.22,-0.614,-0.989 (inactive)
O[C@@H](Cc1ccccc1)[C@@H](/C=C/c1ccccc1)NCc1ccccc1Br,0.955 (inactive),0.0927,1.18 (inactive),0.411 (inactive),1.35 (inactive),0.205 (inactive),0.747,-0.175 (inactive),0.272 (inactive),-0.921,0.0965,-0.766,-0.0276,-1.3,-0.771,0.313,0.19 (inactive),-0.228,-1.8,-0.396 (inactive)
C=C(COC)C(=O)CC[C@@H](OC(=O)c1ccccc1-c1ccccc1C(=O)O)c1ccc(CO)o1,-0.448 (inactive),-0.0032,0.508 (inactive),0.802 (inactive),-2.11 (inactive),0.698 (inactive),-1,-3.41 (inactive),-1.58 (inactive),-3.07,-1.46,-0.736,-2.67,-1.69,-0.883,-2.74,0.429 (inactive),-0.323,-0.857,-1.03 (inactive)
